# Structures can show the parent of a compound that is named as a salt.
# Columns and labels:
# Settings in all cases: 10 µM; exposure time 6 h
# [1] = tested on: Danio rerio larvae (5 dpf); assay: difference in excitability vs DMSO (percentage points); higher = more excitable than DMSO
# How it was run: (§1)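 Wild-type 5 dpf zebrafish larvae in 96-well plates were given 100 µL egg water containing library compound at 10 µM final for 6 h. After 3 h of exposure, plates at 28.5 ℃ were photographed every 6 s during a 3-h programme of moving lines and 100 ms, 400Hz tones. Z-LaP Tracker (a DeepLabCut model) quantified each behaviour, averaged over 48 larvae per compound. Values are the compound mean minus the DMSO-vehicle control, in percentage points.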
# [2] = tested on: Danio rerio larvae (5 dpf); assay: difference in startle response vs DMSO (percentage points); higher = stronger startle than DMSO
# How it was run: as §1
# [3] = tested on: Danio rerio larvae (5 dpf); assay: difference in activity during first hour vs DMSO (percentage points); higher = more activity than DMSO
# How it was run: as §1
# [4] = tested on: Danio rerio larvae (5 dpf); assay: difference in habituation to acoustic stimuli vs DMSO (percentage points); higher = more habituation than DMSO
# How it was run: as §1
# [5] = tested on: Danio rerio larvae (5 dpf); assay: difference in combined optomotor response to red, green and blue moving lines vs DMSO (percentage points); higher = stronger optomotor response than DMSO
# How it was run: as §1
SMILES,difference in excitability [1],difference in startle response [2],difference in activity during first hour [3],difference in habituation to acoustic stimuli [4],difference [5]
CC1=NN(c2ccc(C)c(C)c2)C(=O)/C1=N\Nc1cccc(-c2cccc(C(=O)O)c2)c1O [Eltrombopag],19.6,-0.303,17.7,1.01,-0.694
CO/N=C(\C(=O)N[C@@H]1C(=O)N2C(C(=O)[O-])=C(C[N+]3(C)CCCC3)CS[C@H]12)c1csc(N)n1 [Cefepime (hydrochloride hydrate)],1.19,-0.767,1.35,1.3,-1.46
CNCC(O)c1ccc(OC(=O)C(C)(C)C)c(OC(=O)C(C)(C)C)c1 (stereo not given) [Dipivefrin (hydrochloride)],-3.61,-15.1,46.2,-2.07,2.48
C[C@H]1O[C@H](O[C@H]2[C@H](O)[C@@H](O)[C@@H](O[C@H]3[C@H](O)[C@@H](O)C(O)O[C@@H]3CO)O[C@@H]2CO)[C@H](O)[C@@H](O)[C@@H]1N[C@H]1C=C(CO)[C@@H](O)[C@H](O)[C@H]1O (stereo not given in full) [Acarbose],11,-8.81,-0.68,-4.5,4.03
CCOc1nc2cccc(C(=O)OC(C)OC(=O)OC3CCCCC3)c2n1Cc1ccc(-c2ccccc2-c2nn[nH]n2)cc1 (stereo not given) [Candesartan Cilexetil],12.4,-6.23,-2.86,-2.83,-2.76
CC(=O)S[C@@H]1CC2=CC(=O)CC[C@]2(C)[C@H]2CC[C@@]3(C)[C@@H](CC[C@@]34CCC(=O)O4)[C@H]12 [Spironolactone],2.95,-1.12,0.438,-0.129,-0.69
C[C@H](CCC(=O)O)[C@H]1CC[C@H]2[C@@H]3CC[C@@H]4C[C@H](O)CC[C@]4(C)[C@H]3C[C@H](O)[C@]12C [Deoxycholic Acid],13.1,-0.179,23.8,3.17,0.759
C[C@H]1C[C@@H]2[C@H]([C@@H](O)C[C@@]3(C)[C@H]2CC[C@]3(O)C(=O)CO)[C@@]2(C)C=CC(=O)C=C12 [Methylprednisolone],2.35,0.227,10.3,-3.19,9.29
COc1cc2nc(N(C)CCCNC(=O)C3CCCO3)nc(N)c2cc1OC (stereo not given) [Alfuzosin (hydrochloride)],9.01,2.43,5.63,-6.84,1.55
Clc1ccc(CSC(Cn2ccnc2)c2ccc(Cl)cc2Cl)cc1 (stereo not given) [Sulconazole (nitrate)],11.3,-12.7,-17.2,-12,-16.4
Cc1ccc(S(=O)(=O)NC(=O)NN2CCCCCC2)cc1 [Tolazamide],7.01,21.4,4.59,2.23,9.69
Nc1ccc(S(=O)(=O)Nc2ncccn2)cc1 [Sulfadiazine],11.9,4.72,7.75,1.42,-1.28
Nc1nc2[nH]cc(CCc3ccc(C(=O)N[C@@H](CCC(=O)O)C(=O)O)cc3)c2c(=O)[nH]1 [Pemetrexed (sodium salt hydrate)],7.7,-0.109,-1.67,4.63,5.29
CC(=O)O[C@]1(C(C)=O)CC[C@H]2[C@@H]3CCC4=CC(=O)CCC4=C3[C@@H](c3ccc(N(C)C)cc3)C[C@@]21C [Ulipristal Acetate],4.89,-8.5,-5.48,5.46,-10.6
CN(C)CCOC(C)(c1ccccc1)c1ccccn1 (stereo not given) [Doxylamine (succinate)],0.347,-2.91,6.73,5.01,9.42
CC(C)Nc1cccnc1N1CCN(C(=O)c2cc3cc(NS(C)(=O)=O)ccc3[nH]2)CC1 [Delavirdine (mesylate)],-2.46,-1.52,-9.21,7.6,-2.16
COc1c(N2CCNC(C)C2)c(F)cc2c(=O)c(C(=O)O)cn(C3CC3)c12 (stereo not given) [Gatifloxacin],15,-3.53,-1.17,2.86,2.83
CC(C)OC(=O)CCC/C=C\C[C@@H]1[C@@H](/C=C/[C@@H](O)COc2cccc(C(F)(F)F)c2)[C@H](O)C[C@@H]1O [Fluprostenol isopropyl ester],7.89,-1.38,5.82,8.61,7.99
O=C1CCc2ccc(OCCCCN3CCN(c4cccc(Cl)c4Cl)CC3)cc2N1 [Aripiprazole],14.5,5.72,12.4,-8.81,-3.23
Cn1nnc2c(C(N)=O)ncn2c1=O [Temozolomide],-3.41,0.671,-3.71,1.66,5.77
